Source: PubChem BioAssay
TROY signal inh – TROY signaling inhibition; Q293 LMP1-TROYcd NF-kB luciferase reporter, 4 h; inhibition, % at 10 µM; 360,000 compounds, 0.98% hits; AID 1347056;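 active means compounds whose plate-normalised and pattern-corrected inhibition of the luciferase reporter signal at the single screening dose is 50% or more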
PPC-1+TRAIL kill – kills PPC-1 cancer cells in the presence of TRAIL. PPC-1 cells + TRAIL, ATPLite viability luminescence. cell killing (% activity), % at 4 µM or 5 µM. 220,000 compounds, 0.41% hits. AID 1443;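 active means cell killing above 50% in the first pass at 4 µM, then a duplicate retest at 5 µM averaging 50% or more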;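 further: plate controls were cells with TRAIL plus DMSO for no effect and medium-only wells lacking cells for full effect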
TWEAK-Fn14 inh – blocks TWEAK-Fn14 interaction in a reporter cell assay. inhibition, % at 10 µM. TWEAK-stimulated Fn14 reporter cells, luciferase luminescence, 8 h. 360,000 compounds, 2% hits; in the data active means inhibition above about 50%
HSP90 inh – blocks HSP90-mediated luciferase refolding in reticulocyte lysate | Rabbit reticulocyte lysate, luciferase refolding luminescence, 3 h | inhibition, % at 5.6 µM | 290,000 compounds, 0.91% hits | AID 1789;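 active means inhibition above the screen-wide mean plus 3 SD, computed separately per campaign, cut at about 16% in these data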;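 further: 0% = DMSO wells and 100% = 60 µM geldanamycin wells; inhibitors lower the luminescence because luciferase stays unfolded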
Platelet DG rel – platelet dense granule release activity; AID 1663; inhibition, %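 (compounds screened at 7.5 µM in platelet-rich plasma)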; 300,000 compounds, 0.22% hits; human platelet-rich plasma, SFLLRN dense granule ATP release, luminescence;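 active means mean replicate score, as percent of positive control, at or above 50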
C8 TRAIL sens – sensitizes caspase-8 expressing cells to TRAIL; 360,000 compounds, 1% hits; inhibition (viability loss, TRAIL sensitization), % at 10 µM; AID 624354; NB7+C8 cells + TRAIL, ATPlite viability luminescence;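 active means compounds causing at least 50% loss of cell viability in the single-dose screen, relative to plate controls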
The depositor's hits bear a star. Compounds with a hit are over-represented: about 3.5% of the library has one in this group of screens.

`COc1ccc(S(=O)(=O)N2CCCCC2)cc1NC(=O)CCOc1cc(C)ccc1C` gave TROY signal inh -19, TWEAK-Fn14 inh 2 and C8 TRAIL sens -8.
Screening CC(C)(C)NC(=O)COc1ccc(S(=O)(=O)N2CCCC2)cc1 returned TROY signal inh 8, TWEAK-Fn14 inh 2, HSP90 inh 1, Platelet DG rel -8 and C8 TRAIL sens -2.
CC(C)(C)c1ccc(Oc2ccc(NC(=O)C3CC=CCC3C(=O)O)cc2)cc1 (centres undefined) was read as TROY signal inh 76*, PPC-1+TRAIL kill 16, TWEAK-Fn14 inh 28, HSP90 inh -1, Platelet DG rel -3 and C8 TRAIL sens -7.
`Cc1cccc(NS(=O)(=O)c2ccc3[nH]c(=O)cc(C(=O)OC(C)C(=O)Nc4ccc([N+](=O)[O-])cc4)c3c2)c1` (centres undefined) gave TROY signal inh 51*, PPC-1+TRAIL kill 17, TWEAK-Fn14 inh -8, HSP90 inh 2, Platelet DG rel 6 and C8 TRAIL sens 0.
CN(C)CCCN(C(=O)c1ccc(S(=O)(=O)N(C)C2CCCCC2)cc1)c1nc2ccc(Br)cc2s1 was read as TROY signal inh 6, TWEAK-Fn14 inh -40, HSP90 inh 7, Platelet DG rel 2 and C8 TRAIL sens 58*.
`Fc1cccc2sc(Nc3nc4cc5c(cc4s3)OCCO5)nc12` gave TROY signal inh 72*, PPC-1+TRAIL kill 28, TWEAK-Fn14 inh 73*, HSP90 inh 9, Platelet DG rel 8 and C8 TRAIL sens 53*.
Screening COC(=O)c1ccc(/C=N/Nc2nc(C)c(C)s2)cc1 returned TROY signal inh -31, PPC-1+TRAIL kill 2, TWEAK-Fn14 inh -51, HSP90 inh 6, Platelet DG rel -14 and C8 TRAIL sens 8.
`Cc1ccc(N=C2SC(C(=O)Nc3ccc(OC(F)(F)F)cc3)C(N)=C2C(=O)Nc2c(C)cc(C)cc2C)cc1` (centres undefined) gave TROY signal inh 13, PPC-1+TRAIL kill 3, TWEAK-Fn14 inh 64*, HSP90 inh -2 and C8 TRAIL sens 12.
Screening Cc1ccc(C(=O)NCCCNC(=O)c2ccc(Cl)cc2)cn1 returned TROY signal inh 0, TWEAK-Fn14 inh -8, HSP90 inh -3, Platelet DG rel 5 and C8 TRAIL sens 10.
O=C(Nc1cc(C(F)(F)F)ccc1N1CCCCC1)C1=COCCO1 was read as TROY signal inh 7, TWEAK-Fn14 inh 11 and C8 TRAIL sens -6.
COc1ccc(S(=O)(=O)N(C)C[C@H]2OCc3cn(nn3)CCCC(=O)N([C@H](C)CO)C[C@@H]2C)cc1 was read as TROY signal inh -2, TWEAK-Fn14 inh 8 and C8 TRAIL sens 3.
For O=C1c2ccccc2C(Nc2ccc3c(c2)OCCO3)N1c1ccccn1 (centres undefined) the results were TROY signal inh 46, TWEAK-Fn14 inh 63*, HSP90 inh 5, Platelet DG rel 0 and C8 TRAIL sens -4.
Screening CC(C)(C)c1nc(SCC(=O)c2ccccc2)c2ccccc2n1 returned TROY signal inh 13, PPC-1+TRAIL kill 14, TWEAK-Fn14 inh 1, HSP90 inh 5, Platelet DG rel 9 and C8 TRAIL sens 2.
For Cc1ccccc1C(=O)O/N=C(\N)Cc1cccs1 the results were TROY signal inh -10, TWEAK-Fn14 inh -6, HSP90 inh 2, Platelet DG rel -2 and C8 TRAIL sens 92*.
`CCC(CO)NCc1ccc(OCC(=O)Nc2cccc(C(F)(F)F)c2)c(OC)c1` (centres undefined) gave TROY signal inh -1, PPC-1+TRAIL kill 52*, TWEAK-Fn14 inh 12, HSP90 inh 2, Platelet DG rel -3 and C8 TRAIL sens 12.
`Cc1ccc(CNC(=O)CSc2nnc(CNC(=O)c3ccccc3)o2)cc1` gave TROY signal inh -2, TWEAK-Fn14 inh 6, HSP90 inh 2, Platelet DG rel 9 and C8 TRAIL sens -15.
`COc1ccc(S(=O)(=O)N2CCCCC2)cc1NC(=O)c1cccc(S(=O)(=O)N2CCOCC2)c1` gave TROY signal inh -8, TWEAK-Fn14 inh 1 and C8 TRAIL sens -3.
Screening COc1ccccc1NC(=O)/C(=C\c1cccnc1)NC(=O)c1ccc(C)cc1 returned TROY signal inh 4, TWEAK-Fn14 inh 61*, HSP90 inh -1, Platelet DG rel -7 and C8 TRAIL sens -18.
`O=C(Cc1cccc(NC(=O)C2CCN(C(=O)C3CC3)CC2)c1)Nc1cccc(C(=O)N2CCCC2)c1` gave TROY signal inh 0, TWEAK-Fn14 inh 4 and C8 TRAIL sens -12.
COc1cccc(NC(=O)CN(C)C(=O)c2ccc(-n3cncn3)c([N+](=O)[O-])c2)c1 was read as TROY signal inh -10, TWEAK-Fn14 inh -5 and C8 TRAIL sens 0.
O=C(NCc1ccco1)c1ccccc1NS(=O)(=O)c1ccc(Cl)s1 was read as TROY signal inh 7, PPC-1+TRAIL kill 1, TWEAK-Fn14 inh 2, HSP90 inh 3, Platelet DG rel -24 and C8 TRAIL sens -5.
For O=c1c2ccccc2cnn1Cc1ccc(Br)cc1F the results were TROY signal inh -18, TWEAK-Fn14 inh -18, HSP90 inh -2, Platelet DG rel -4 and C8 TRAIL sens -17.
Screening Cc1nc(N2CCN(c3ccccn3)CC2)c2c(C)c(C(=O)Nc3c(F)cc(F)cc3Br)sc2n1 returned TROY signal inh 28, TWEAK-Fn14 inh 65*, HSP90 inh 1, Platelet DG rel 4 and C8 TRAIL sens 16.
`Cc1ccc(S(=O)(=O)N2[C@@H](c3ccc(Cl)cc3)C(C(=O)O)=CC[C@H]2c2ccc(Cl)c(Cl)c2)cc1` gave TROY signal inh 63*, TWEAK-Fn14 inh 26 and C8 TRAIL sens -14.
Cc1cc(NC(=O)c2ccc(S(=O)(=O)N3CCCC3)cc2)nc2c1c(=O)oc1ccccc12 was read as TROY signal inh -8, PPC-1+TRAIL kill 20, TWEAK-Fn14 inh -18, HSP90 inh 1, Platelet DG rel -1 and C8 TRAIL sens 55*.
For O=C(O)CCCc1ccc2c(c1)CCc1ccccc1-2 the results were TROY signal inh 27, TWEAK-Fn14 inh 56*, Platelet DG rel 10 and C8 TRAIL sens 5.
For O=C(Nc1ccc(F)cc1Cl)c1ccc2c(=O)n3c(nc2c1)CCC3 the results were TROY signal inh -48, TWEAK-Fn14 inh -6, Platelet DG rel -16 and C8 TRAIL sens 13.
For N#Cc1ccc(CSc2nnc(Cc3cccs3)n2Cc2ccco2)cc1 the results were PPC-1+TRAIL kill 4, TWEAK-Fn14 inh 76*, HSP90 inh 2, Platelet DG rel 1 and C8 TRAIL sens -3.
`O=S1(=O)NC[C@]23C[C@H](c4ccc(F)cc4)[C@@H](C[C@@H]21)O3` gave TROY signal inh -5, PPC-1+TRAIL kill -7, TWEAK-Fn14 inh 3, Platelet DG rel -3 and C8 TRAIL sens 0.
Cc1cccc(Cc2ccc(Cl)nn2)c1 was read as TROY signal inh 8, PPC-1+TRAIL kill 8, TWEAK-Fn14 inh -2, HSP90 inh 0, Platelet DG rel 3 and C8 TRAIL sens 0.
CN1CCN(C2=C(NS(=O)(=O)c3ccccc3)C(=O)c3ccccc3C2=O)CC1 was read as TROY signal inh -1, TWEAK-Fn14 inh -9, HSP90 inh 5, Platelet DG rel -7 and C8 TRAIL sens 51*.
